# Test results: the supplement of paper PMC7156485
# System: TDF
# Test: cell number relative to DMSO (% of DMSO); higher = more cells (less growth inhibition / toxicity)
# Conditions: concentration: 10 µM; 24 h
# In short: (§1)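 HCC1569 and TDF cells (800 per well, 384-well plates, RPMI with 10% FBS) were treated with compounds at 10 µM for 24 h at 37 °C, in triplicate. Cells were fixed in 3.7% formaldehyde and stained with a rabbit anti-H1.0 antibody, an AlexaFluor 647 secondary and DAPI; six fields per well were imaged at ×10. H1.0 nuclear intensity or cell number is expressed as percent of the plate DMSO control, taking the median of replicates. HCC1569 values were smoothed for positional effects.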
# 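Wherever H1.0 immunofluorescence intensity relative to DMSO is given: TDF is a line of transformed human dermal fibroblasts of mesenchymal origin.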
# 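Wherever cell number relative to DMSO is given: TDF denotes transformed human dermal fibroblasts of mesenchymal origin.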
row,Structure (SMILES),cell number
1,"CC(CC(c1ccccc1)c1ccccc1)NC(C)(C)C.Cl (centres undefined) [N-(tert-butyl)-4,4-diphenyl-2-butanamine hydrochloride]",97.5
2,CCCCC#Cc1nc(N)c2ncn(C3OC(C(=O)NCC)C(O)C3O)c2n1 (centres undefined),99.3
3,CC(Cc1ccccc1)(NC(=O)CN)c1ccccc1.Cl (centres undefined),107
4,COc1ccc(CNC(=O)c2sc3nc(C)cc(C)c3c2N)cc1,102

# System: TDF
# Test: H1.0 immunofluorescence intensity relative to DMSO (% of DMSO); higher = stronger H1.0 induction, active = 120 or more
# Conditions: concentration: 10 µM; 24 h
# In short: as §1
row,Structure (SMILES),H1.0 immunofluorescence intensity
1,CCCCCC(O)C=CC1C=CC(=O)C1CC=CCCCC(=O)O (centres undefined) [Prostaglandin A2],95.6 (inactive)
2,CNNCc1ccc(C(=O)NC(C)C)cc1 [Procarbazine],92.4 (inactive)
3,COc1cccc(-c2cn(-c3ccc(CCN4CCC(O)CC4)cc3)c3ncnc(N)c23)c1,127 (active)
4,CC(C)C(CO)Nc1nc(Nc2ccc(C(=O)O)c(Cl)c2)c2ncn(C(C)C)c2n1 (centres undefined) [Purvalanol B],93.1 (inactive)
5,COC(=O)C1=C(C)NC(C)=C([N+](=O)[O-])C1c1ccccc1C(F)(F)F (racemic),92.2 (inactive)
6,Cl.Nc1nc2ccc(OC(F)(F)F)cc2s1 [Riluzole.HCl],96.2 (inactive)
7,COc1ccc2cc3[n+](cc2c1OC)CCc1cc2c(cc1-3)OCO2.Cl,97.4 (inactive)
8,COc1ccc(Cl)cc1NC(=O)Nc1cc(C)nc2ccccc12 [N-(5-Chloro-2-methoxyphenyl)-N'-(2-methyl-4-quinolinyl)urea],104 (inactive)
9,"C=C1CCC(O)CC1=CC=C1CCCC2(C)C1CCC2C(C)CCC(O)C(C)(C)O [24(R),25-Dihydroxyvitamin D3]",101 (inactive)
10,O=c1oc2c(O)c(O)cc3c(=O)oc4c(O)c(O)cc1c4c23 [Ellagic acid],102 (inactive)
11,COc1cc2nc(N(C)CCCNC(=O)C3CCCO3)nc(N)c2cc1OC (centres undefined) [Alfuzosin],97.7 (inactive)
12,CC(=O)NCCc1ccc(O)c(O)c1 [N-Acetyldopamine monohydrate],96.7 (inactive)
13,COC(=O)C1C(O)CCC2CN3CCc4c([nH]c5ccccc45)C3CC21.Cl (centres undefined) [Yohimbine hydrochloride],93.8 (inactive)
14,Cl.NC(N)=NC(=O)Cc1c(Cl)cccc1Cl [Guanfacine.HCl],102 (inactive)
15,COC(=O)[C@@H](N)CSCC=C(C)CCC=C(C)CCC=C(C)C [S-Farnesyl-L-cysteine methylester],95.6 (inactive)
16,CCCCCCCCCCCC=CCCCCCC(=O)O [7(Z)-Nonadecenoic acid],101 (inactive)
17,CCOC(=O)CN1C(=O)c2ccc3c4c(ccc(c24)C1=O)C(=O)N(CC(=O)OCC)C3=O,89.7 (inactive)
18,NS(=O)(=O)c1cc(C(=O)O)c(NCc2ccco2)cc1Cl [Furosemide],91 (inactive)
19,COc1cc(C2CC(=O)c3c(O)cc(O)cc3O2)ccc1O (centres undefined) [Homoeriodictyol],99 (inactive)
20,COc1cc2c(N3CCN(C(=O)Nc4ccc(OC(C)C)cc4)CC3)ncnc2cc1OCCCN1CCCCC1 [Tandutinib],97.9 (inactive)

row,Structure (SMILES),H1.0 immunofluorescence intensity
1,CN(C)CCCOC1C(C(O)CO)OC2OC(C)(C)OC21.Cl (centres undefined) [Amiprilose hydrochloride],82.4 (inactive)
2,Cc1cc(C(=O)Nc2cccc(C(=O)Nc3cccc(C(F)(F)F)c3)c2)on1,99.6 (inactive)
3,CCOc1ccc2ccc(=O)oc2c1 [7-ethoxy-2H-chromen-2-one],93.7 (inactive)
4,N#Cc1c(N(CC(=O)[O-])CC(=O)[O-])sc(C(=O)[O-])c1CC(=O)[O-].[Sr+2].[Sr+2],86.6 (inactive)
5,C=C1C(=O)OC2C1CCC(C)=CCCC1(C)OC21 (centres undefined) [Parthenolide],119 (inactive)
6,CN(C)[C@@H]1CCc2[nH]c3ccc(NC(=O)c4ccc(F)cc4)cc3c2C1.Cl,94.9 (inactive)
7,COc1cccc2c1C(=O)c1c(O)c3c(c(O)c1C2=O)CC(O)(C(C)=O)CC3OC1CC(N)C(O)C(C)O1 (centres undefined) [Daunorubicin],134 (active)
8,NC/C=C\C(=O)O [cis-4-Aminocrotonic acid],98.3 (inactive)
9,COC(=O)N=NC=C1C=[N+]([O-])c2ccccc2N1O [Carbadox],95.8 (inactive)
10,COCCOC(=O)C1=C(C)NC(C)=C(C(=O)OC(C)C)C1c1cccc([N+](=O)[O-])c1 (centres undefined) [Nimodipine],91.6 (inactive)
11,COc1ccc(C2(C#N)CCC(C(=O)O)CC2)cc1OC1CCCC1 (centres undefined),98.8 (inactive)
12,CCCCCCCCCCCCCCC(C(=O)O)=C(C)C(=O)O [Chaetomellic acid A],104 (inactive)
13,C[N+](C)(C)C(Cc1c[nH]c(=S)[nH]1)C(=O)[O-] (centres undefined) [Ergothioneine],101 (inactive)
14,CCc1[nH]c(-c2ccc(OC)cc2)nc1-c1ccncc1,97 (inactive)
15,N#Cc1cc2nc([O-])c([O-])nc2cc1[N+](=O)[O-].[Na+].[Na+] [CNQX disodium],94.1 (inactive)
16,CCC(=O)N1CCN(C(=O)c2ccccc2)CC1,94.2 (inactive)
17,"CC(CC(c1ccccc1)c1ccccc1)NC(C)(C)C.Cl (centres undefined) [N-(tert-butyl)-4,4-diphenyl-2-butanamine hydrochloride]",99.1 (inactive)
18,CCCCC#Cc1nc(N)c2ncn(C3OC(C(=O)NCC)C(O)C3O)c2n1 (centres undefined),95.2 (inactive)
19,CC(Cc1ccccc1)(NC(=O)CN)c1ccccc1.Cl (centres undefined),103 (inactive)
20,COc1ccc(CNC(=O)c2sc3nc(C)cc(C)c3c2N)cc1,97.5 (inactive)
